# Assay outcomes as filed in PubChem BioAssay.
# An excerpt weighted towards active compounds, which were near 5.7% of everything screened.
# KB-V1 cytotox: qHTS assay for MDR1-selective chemotherapeutics: Primary screen using the drug-selected MDR subline cells KB-V1; KB-V1 MDR cells viability, CellTiter-Glo, 72 h; Potency, µM (highest dose often 46.1 µM), most hits filed as cytotoxic; 400,000 tested, 3.4% active; AID 1347076, 2019; also: potency is read from the fitted curve at half-maximal effect; nearly all actives have a fitted effect of over 60% in size
#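 In this primary screen, KB-V1 cells overexpressing P-gp are incubated with library compounds (lowest to highest concentration) for 72 h at 37 degrees C before a luminescent ATP viability read.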
# A549 tox: Nrf2 qHTS screen for inhibitors: counterscreen for cytotoxicity. A549 ARE-Fluc cells, CellTiter-Fluor viability, 18-24 h. Potency, µM (titrated, usually from 46 µM), for the others: top-dose activity change, negative = cytotoxicity, most hits filed as inhibitors. 390,000 tested, 0.16% active. AID 504648, 2011; also: potency is read from the fitted curve at half-maximal effect
#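 Cytotoxicity counterscreen: CellTiter-Fluor fluorescence was measured in A549 ARE_Fluc cells after 18-24 h of compound exposure in a concentration series. The subsequent BugLite luminescent read reports ARE-luciferase activity.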
# Giardia killer: Small Molecules that selectively kill Giardia lamblia: qHTS; Giardia lamblia trophozoite viability; activity change, % at 7.66 µM, hits read low; AID 540267, 2011; 340,000 tested, 0.15% active; in the data active = activity change below about -80%; inconclusive = between about -30% and that limit;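 also: parasites exposed to compound for two days anaerobically before the ATP read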
#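 ATP-content bioluminescence gauges trophozoite survival. Cells (100/well) receive compound and incubate anaerobically for 48 hrs at 37 deg C; detection reagent follows for 15-30 min at room temperature.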
# KB-3-1 cytotox: qHTS assay for MDR1-selective chemotherapeutics: Primary screen using the parental adenocarcinoma cell KB-3-1; AID 1347075, 2019; Potency, µM (titrated, usually from 46.1 µM), actives largely listed as cytotoxic; 400,000 tested, 1.4% active; KB-3-1 viability, CellTiter-Glo ATP luminescence, 72 h; also: potency is read from the fitted curve at half-maximal effect; nearly all actives have a fitted effect of over 60% in size
#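 Parental KB-3-1 adenocarcinoma cells in phenol-red-free DMEM with 10% FBS were pin-treated with compounds at several concentrations, incubated 72 h at 37 °C, and viability read by CellTiter-Glo luminescence; concentration-effect curves were fitted after normalization.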
# Nrf2 block: Nrf2 qHTS screen for inhibitors; A549 ARE-Fluc reporter, luciferase luminescence, 18-24 h; Potency, µM (top dose mostly 46 µM), for inactives: at the top dose activity change, negative = inhibition, usual class: inhibitors; 360,000 tested, 2.1% active; AID 504444, 2011; also: potency is read from the fitted curve at half-maximal effect; nearly all actives have a fitted effect of over 60% in size
#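 A549 ARE_Fluc cells (5000/well, 5% FBS OPTI-MEM) pre-incubated 2 h, then treated with compounds 18-24 h at 37C/5% CO2 in concentration-response. CellTiter-Fluor viability read first; BugLite luciferase luminescence after 15 min at room temperature gives Nrf2 activity.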
# PI4K2A inh: qHTS for small molecular inhibitors of PI4K2A. 420,000 tested, 0.13% active. Phosphatidylinositol 4-kinase type 2-alpha (Homo sapiens), Q9BTU6. purified PI4K2A, ADP-Glo luminescence, 1 h; active compounds read low. activity change, negative = inhibition, % at 76.9 µM; in the data active = activity change below about -50%; inconclusive = mostly about -30% to -49%;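 also: -100% = wells without enzyme as full effect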
# Target sequence (Q9BTU6 whole entry, looked up): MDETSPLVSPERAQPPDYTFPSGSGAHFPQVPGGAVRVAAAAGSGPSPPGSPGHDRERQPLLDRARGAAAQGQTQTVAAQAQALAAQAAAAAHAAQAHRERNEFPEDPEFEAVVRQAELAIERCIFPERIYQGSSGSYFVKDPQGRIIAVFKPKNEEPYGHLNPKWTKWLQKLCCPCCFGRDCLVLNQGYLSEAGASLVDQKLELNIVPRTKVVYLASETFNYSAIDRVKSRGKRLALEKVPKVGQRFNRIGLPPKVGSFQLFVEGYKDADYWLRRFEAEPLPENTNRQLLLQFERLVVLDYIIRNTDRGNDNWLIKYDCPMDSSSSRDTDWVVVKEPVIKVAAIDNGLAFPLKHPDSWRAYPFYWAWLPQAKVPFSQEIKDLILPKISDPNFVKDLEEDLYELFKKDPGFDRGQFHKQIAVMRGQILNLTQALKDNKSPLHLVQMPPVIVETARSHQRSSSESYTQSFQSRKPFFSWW
#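 Compounds are screened against recombinant PI4K2A using PI as substrate and ATP, the latter dispensed at 300 microM. Reactions run one hour at ambient temperature before ADP-Glo detection; full inhibition defined by wells lacking enzyme.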
# Numbers without * were called inactive; i = inactive; ? = inconclusive; . = no result shown; ! = a repeat was not active. Unless noted, calls follow the shape of the dose curve; as a rule, active = well fitted curve in the direction sought with a large enough effect; inconclusive = small, poorly fitted or top-dose-only effect, or another doubt; inactive = no such curve, though single readings can be large; an effect the other way counts as inactive or inconclusive. Unless noted, % is scaled to controls: 0 for no effect and ±100 for the full control effect.
SMILES,KB-V1 cytotox,A549 tox,Giardia killer,KB-3-1 cytotox,Nrf2 block,PI4K2A inh
Cc1cccc(NCC(=O)N/N=C\c2ccc[nH]2)c1,i,-9%,2,i,-11%,3
O=C(CNC(=O)C1CCCCC1)OCc1ccccc1,?,0%,-13,?,4%,.
O=C(c1ccc(C(F)(F)F)n(Cc2ccc(Cl)cc2)c1=O)N1CCOCC1,i,-1%,13,i,-25%,0
COc1ccc2c(CC(=O)N(C)CC3COc4ccccc4O3)coc2c1 (configuration not stated),18µM*,-1%,-2,i,1%,3
COc1ccc(C(=O)Nc2nnc(-c3cccs3)s2)cc1,?,-4%,-15,5.2µM*,?,-2
Cc1csc(N(C)C(=O)CSc2nnc(COc3cccc4ccccc34)o2)n1,?,0%,-3,i,21µM*,2
Cc1ccc(NC(=O)C2CCN(c3nnc(-n4cccc4)s3)CC2)c(C)c1,.,.,.,.,.,-9
Cc1noc(C)c1S(=O)(=O)N1CCC(C(=O)c2ccccc2)CC1,i,-5%,7,i,-3%,0
COc1cccc(NS(=O)(=O)c2ccc3[nH]cc(C(=O)N(C)C4CCCCC4)c(=O)c3c2)c1,.,1%,.,.,.,-1
COc1ccccc1N1CCN(C(=O)CN(CCc2ccccc2)S(C)(=O)=O)CC1,9.2µM*,-2%,-13,i,-27%,-1
O=C(CN1C(=O)C2C3CCC(C3)C2C1=O)OCC(=O)c1cccc([N+](=O)[O-])c1 (configuration not stated),i,2%,2,i,4%,0
Cc1ccc(N2CC(C(=O)Nc3nccs3)CC2=O)cc1Cl (configuration not stated),7.3µM*,16µM*,15,?,?,-3
CCOc1ccc(NC(=O)C(C)n2c(=O)cc(C)c3c(C)nn(-c4ccccc4)c32)cc1 (configuration not stated),i,-5%,.,i,12%,-4
O=C(NCCCCCCCN1CCCCCCC1)C(C1CCCCC1)C1CCCCC1,3.3µM*,?,-5,?,1%,1
O=[N+]([O-])c1ccc(-c2ccc(S(=O)(=O)N3CCOCC3)cc2)cc1,i,-2%,4,i,0%,-4
C=CCN(CC=C)c1cnn(-c2nc3ccccc3[nH]2)c(=O)c1Cl,4.1µM*,0%,12,i,.,-11
Cc1ccc(CNC(=O)c2ccc(-c3nc(CN4CCc5ccccc54)c(C)o3)cc2)cc1,?,4%,.,i,.,-1
CC1CCCCN1S(=O)(=O)c1ccc(C(=O)Nc2nnc(-c3ccco3)o2)cc1 (configuration not stated),5.8µM*,?,-8,?,21µM*,-2
O=C(CSc1nc(-c2ccco2)cc(C(F)(F)F)n1)Nc1ccc(C(=O)N2CCCCC2)cc1,i,-16%,-10,i,23µM*,6
CCc1ccc(CNC(=O)CSCc2cnn(-c3ccccc3)c2-n2cccc2)cc1,.,4%,.,.,2%,-4
CC(=O)c1c(C)oc2ccc(N(C(=O)Oc3ccccc3)S(=O)(=O)c3ccc(C(C)(C)C)cc3)cc12,i,-2%,.,?,?,-1
COc1ccc(CCNC(=O)CN(C2CCCCC2)S(C)(=O)=O)cc1OC,?,-5%,34,i,-3%,1
COc1ccc(NC(=O)Nc2cnccn2)c(OC)c1,5.8µM*,-9%,7,5.2µM*,1%,-1
COc1ccc2cc3[n+](cc2c1OC)CCc1cc2c(cc1-3)OCO2,i,?,-3,7.3µM*!,?,-11
O=C(CSc1ccccc1C(=O)O)NC1CCCCCC1,i,-1%,0,i,1%,-2
SMILES,KB-V1 cytotox,A549 tox,Giardia killer,KB-3-1 cytotox,Nrf2 block,PI4K2A inh
CCN1CCN(C(=O)c2ccc3c(c2)N(Cc2c(F)cccc2Cl)C(=O)c2ccccc2S3)CC1,.,-11%,.,.,-16%,-2
Cc1ccc(O)c(C(C)c2c[nH]c3ccccc23)c1 (configuration not stated),.,.,.,.,.,-3
COc1ccc(C2C3=C(CC(C)(C)CC3=O)Oc3ncn(Cc4ccccc4)c(=N)c32)cc1 (configuration not stated),3.3µM*,-25%,-3,i,?,-2
COc1cc(C2C3=C(COC3=O)Oc3cc4c(cc32)OCO4)ccc1O (configuration not stated),4.6µM*,-7%,-4,3.7µM*,18%,-2
COc1ccc(C(=O)NC(C(=O)N2CCc3ccccc32)C(C)C)cc1 (configuration not stated),8.2µM*,-15%,-6,i,6%,4
O=C(CCCN1C(=O)/C(=C/c2ccccc2Cl)SC1=S)Nc1ccccn1,?,-23%,-1,i,21µM*,4
CN1c2cc(Cl)ccc2-c2nc(SCC(=O)Nc3ccc(F)cc3F)ncc2S1(=O)=O,?,-17%,.,?,16µM*,-6
CSc1ccc(Cn2c(C)c(C(=O)NCc3ccc(C(C)C)cc3)sc2=O)cc1,16µM*,.,.,18µM*,.,-2
CCN(C(=O)[C@@H](C)[C@@H](O)c1ccc(Cl)cc1)c1ccccc1,.,.,.,.,.,-4
O=C1CC(=O)N(CCc2ccccc2)C(=O)N1CCc1ccccc1,i,-5%,-14,i,?,-65*
COc1ccc(C(=O)NCC(=O)OCC(=O)c2ccc3ccccc3c2)cc1,i,2%,-21,i,?,.
CCOC(=O)c1cccc(NC(=O)CCS(=O)(=O)c2ccc(Br)s2)c1,i,0%,16,i,-3%,3
S=C(NCc1ccco1)N1CCN(c2cccc(Cl)c2)CC1,i,7%,-10,i,15µM*,-3
O=C(NCc1ccco1)/C(=C/c1ccc(C(F)(F)F)cc1)c1nc2ccccc2[nH]1,i,-1%,-1,?,?,-8
Cc1ccc(C)c(S(=O)(=O)n2nc(C)c(S(=O)(=O)N3CCCCCC3)c2C)c1,?,-1%,.,i,.,13
C=CCc1cccc(CNc2cnc3ccccc3c2)c1O,i,3%,23,i,23µM*,3
CCOc1ccccc1NC(=O)CN1C(=O)CC(c2ccco2)Sc2ccccc21 (configuration not stated),13µM*,0%,.,?,-26%,8
